High-throughput results (PubChem BioAssay)
MCF10A rereplic: DNA re-replication induction in MCF 10a cells. 350,000 compounds, 2.9% hits. Potency, µM (titrated, usually from 46.1 µM), usual class: activators. MCF 10A DNA re-replication, Hoechst nuclear intensity, 48 h; further: nearly all actives have a fitted effect of over 50% in size
SW480 rerep: inducers of DNA re-replication in SW480 colon cancer cells; 340,000 compounds, 1.8% hits; AID 624297; SW480 DNA re-replication, Hoechst DNA content imaging, 48 h; Potency, µM (highest dose often 46.1 µM), actives largely listed as activators; further: nearly all actives have a fitted effect of over 55% in size
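250 cells/well; 23 nL cpd via pin tool; 48 hr, 37 C, 5% CO2; Hoechst 40 min; imager read of total nuclear intensity, ex 405/em 500-530 nm.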
HT1080 IDH1KD tx: HT-1080 IDH1 knockdown cell toxicity (counter line) | Potency, µM (titrated, usually from 46.1 µM), actives largely listed as cytotoxic | AID 686971 | HT-1080 IDH1 knockdown viability, ATP luminescence, 48 h | 360,000 compounds, 2% hits
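In this qHTS, HT-1080 cells depleted of IDH1 are exposed for 48 h at 37 °C to compound titrations. Toxicity is scored from CellTiter-Glo luminescence, with DMSO as full viability and medium alone as none.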
KB-3-1 cytotox: kills parental KB-3-1 adenocarcinoma cells; KB-3-1 viability, CellTiter-Glo ATP luminescence, 72 h; Potency, µM (series often up to 46.1 µM), most hits filed as cytotoxic; 400,000 compounds, 1.4% hits; AID 1347075; further: nearly all actives have a fitted effect of over 60% in size
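Parental KB-3-1 adenocarcinoma cells in phenol-red-free DMEM with 10% FBS were pin-treated with compounds at several concentrations, incubated 72 h at 37 °C, and viability read by CellTiter-Glo luminescence; concentration-effect curves were fitted after normalization.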
HT1080-NT tox: kills 2HG-producing HT-1080-NT fibrosarcoma cells | HT-1080-NT fibrosarcoma viability, CellTiter-Glo ATP luminescence, 48 h | Potency, µM (doses to about 46.1 µM), actives largely listed as cytotoxic | 360,000 compounds, 1.6% hits;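 further: NT is the 2HG producing partner of a matched IDH1 knockdown line; nearly all actives have a fitted effect of over 55% in size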
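Compounds were tested in concentration-response format on HT-1080-NT cells for 48 hours at 37 degrees C. Cell viability came from CellTiter-Glo luminescence; curves were classified by r2, response magnitude and activity.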
KB-V1 MDR tox: kills drug-selected multidrug resistant KB-V1 cells; KB-V1 MDR cells viability, CellTiter-Glo, 72 h; AID 1347076; Potency, µM (series often up to 46.1 µM), most hits filed as cytotoxic; 400,000 compounds, 3.4% hits; further: nearly all actives have a fitted effect of over 60% in size
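Compound-treated KB-V1 multidrug-resistant cells, 72 h, 37 degrees C; viability by CellTiter-Glo. Fitted qHTS curves give the values.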
Each line names hits and unclear results; the compound was inactive in the other large screens. In the library only some 7.9% were active in any assay of this set; here they are far more common. The call rests on the fitted dose curve; in most records, active means well fitted curve in the direction sought with a large enough effect; inconclusive means small, poorly fitted or top-dose-only effect, or another doubt; inactive means no such curve, though single readings can be large; an effect the other way counts as inactive or inconclusive.

COc1ccc(NC(=O)c2cccc(F)c2)cc1Cl	none
COc1ccc(NC(=O)CN2C(=O)CC(c3ccco3)Sc3ccccc32)cc1OC (stereo not given)	KB-V1 MDR tox 18µM (no result: MCF10A rereplic, SW480 rerep, HT1080 IDH1KD tx, HT1080-NT tox)
O=[N+]([O-])c1ccc(/C=C/c2nc3ccc([N+](=O)[O-])cc3[nH]2)cc1	KB-V1 MDR tox 3.66µM
Cn1c(=O)[nH]c(=O)c2c1nc(N1CCCCC1)n2CCSc1nc2ccccc2o1	none
COc1cccc(OCc2cc(C3Nc4ccccc4C(=O)N3Cc3ccccc3)ccc2OC)c1 (stereo not given)	none (no result: MCF10A rereplic, SW480 rerep, HT1080 IDH1KD tx, HT1080-NT tox)
Cc1nnc(SCC(=O)Nc2ccc(Br)cc2)[nH]c1=O	none (no result: MCF10A rereplic, SW480 rerep, HT1080 IDH1KD tx, HT1080-NT tox)
CCn1nc(C)c(CCN(C)C(=O)Nc2cc(Cl)ccc2C)c1C	none (no result: MCF10A rereplic, SW480 rerep, HT1080 IDH1KD tx, HT1080-NT tox)
O=C(CSc1ccc2ccccc2n1)N1CCC(c2noc3ccc(F)cc23)CC1	MCF10A rereplic inconclusive, KB-V1 MDR tox 9.2µM
CCOC(=O)c1ccc(NC(=O)Nc2cc3c(cc2N2CCCC2)n(C)c(=O)n3C)cc1	none (no result: MCF10A rereplic, SW480 rerep, HT1080 IDH1KD tx, HT1080-NT tox)
CCOc1ccc(C(O)(c2ccccc2OC)C(CN2CCCC2)c2ccccc2)cc1 (stereo not given)	MCF10A rereplic inconclusive, KB-3-1 cytotox inconclusive
COc1cc2c(cc1OC)C(c1cccs1)N(C(=O)c1ccncc1)CC2 (stereo not given)	MCF10A rereplic inconclusive, SW480 rerep inconclusive, HT1080 IDH1KD tx 13µM, KB-3-1 cytotox inconclusive, HT1080-NT tox inconclusive, KB-V1 MDR tox inconclusive
CC(=O)NNC(=O)CC(=O)Nc1nc(C23CC4CC(CC(C4)C2)C3)cs1	MCF10A rereplic inconclusive, HT1080 IDH1KD tx inconclusive, HT1080-NT tox inconclusive
CCOc1ccccc1NC(=O)c1cc2c(Cl)nc3ccccc3c2s1	KB-V1 MDR tox inconclusive (no result: MCF10A rereplic, SW480 rerep, HT1080 IDH1KD tx, HT1080-NT tox)
Fc1ccc(-c2noc3ncnc(NCCc4ccccc4)c23)cc1	none (no result: MCF10A rereplic, SW480 rerep, HT1080 IDH1KD tx, HT1080-NT tox)
CN1CCN(CCCNC(=O)c2ccc3c(=O)n(CCc4ccccc4)c(=O)[nH]c3c2)CC1	SW480 rerep 1.6µM
O=C(CSC1=NCCN1)Nc1cccc(C(F)(F)F)c1	MCF10A rereplic inconclusive, HT1080 IDH1KD tx 26µM
CCCC(=O)N1CCN(c2ccc(NC(=O)c3cc4ccccc4o3)cc2Cl)CC1	MCF10A rereplic 6.5µM, HT1080 IDH1KD tx 21µM, KB-3-1 cytotox inconclusive, HT1080-NT tox 18µM, KB-V1 MDR tox inconclusive
COc1ccccc1CNc1nc(NCc2cccc(OC)c2OC)c2sccc2n1	HT1080 IDH1KD tx inconclusive, HT1080-NT tox 20.6µM, KB-V1 MDR tox 20.6µM (no result: MCF10A rereplic, SW480 rerep)
O=[N+]([O-])c1ccc2[nH]c(=S)sc2c1	MCF10A rereplic inconclusive, KB-3-1 cytotox inconclusive, HT1080-NT tox inconclusive, KB-V1 MDR tox 11.6µM
CC(C)Cn1cc(C(=O)NCCCN2CCC(C)CC2)c2c3ccccc3n(C)c2c1=O	none
Cn1c(=O)c2c(nc(SCCN3CCCCC3)n2Cc2ccc(Cl)cc2)n(C)c1=O	HT1080-NT tox inconclusive
CSC1=C(C#N)C(C)C2=C(CC(C)(C)CC2=O)N1 (stereo not given)	KB-3-1 cytotox inconclusive, KB-V1 MDR tox 23µM
CC(=O)/C=C/c1ccccc1Oc1c(F)c(F)nc(F)c1F	MCF10A rereplic 23µM, SW480 rerep 18µM, HT1080 IDH1KD tx inconclusive, KB-3-1 cytotox inconclusive, HT1080-NT tox inconclusive
COc1ccc(OCCSc2nnc(CCNC(=O)c3ccc(OC)cc3)n2C)cc1	KB-V1 MDR tox 18µM
O=C(c1ccccc1)N1N=C(c2ccc(F)cc2)CC1c1ccc(F)cc1 (stereo not given)	none
CCOC(=O)c1c(NC(=O)c2ccccc2N(C)S(=O)(=O)c2ccccc2)sc2c1CCCC2	MCF10A rereplic inconclusive, SW480 rerep 5.17µM, HT1080 IDH1KD tx 9.2µM, KB-3-1 cytotox 2.91µM, HT1080-NT tox inconclusive, KB-V1 MDR tox 5.8µM
CC1CCCCN1CCNC(=O)c1ccc2c(=O)n(Cc3ccc(Cl)cc3)c(=S)[nH]c2c1 (stereo not given)	MCF10A rereplic 7.3µM, SW480 rerep inconclusive, HT1080 IDH1KD tx 23µM, HT1080-NT tox 21µM
CCOc1ccc(CNC(=O)CSc2nnc(C)c3c(C)n(-c4ccc(Cl)cc4)nc23)cc1	none (no result: MCF10A rereplic, SW480 rerep, HT1080 IDH1KD tx, HT1080-NT tox)
CCOC(=O)C1=C[C@@H](c2ccccc2)N(S(=O)(=O)c2ccc(C)cc2)[C@H]1c1cccc(Cl)c1	KB-V1 MDR tox inconclusive (no result: MCF10A rereplic, SW480 rerep)
COc1ccc(CCNC(=O)C(=O)NCc2ccccc2)cc1OC	MCF10A rereplic inconclusive, SW480 rerep 18µM, HT1080 IDH1KD tx 21µM, KB-3-1 cytotox 21µM, HT1080-NT tox 16µM, KB-V1 MDR tox inconclusive
CCOc1ccc(CNC(=O)CN2C(=O)CCn3nc(-c4cn(C)c5ccccc45)cc32)cc1OC	none (no result: MCF10A rereplic, SW480 rerep, HT1080 IDH1KD tx, HT1080-NT tox)
CC1CCN(c2ccc(-c3nc(C(C)C)no3)cc2[N+](=O)[O-])CC1	none (no result: MCF10A rereplic, SW480 rerep, HT1080 IDH1KD tx, HT1080-NT tox)
CC(C)(C)c1ccc(/C=C(\c2nc3ccccc3[nH]2)S(=O)(=O)c2ccccc2)cc1	MCF10A rereplic 5.17µM, SW480 rerep 8.2µM, HT1080 IDH1KD tx 6.51µM, KB-3-1 cytotox inconclusive, HT1080-NT tox 6.51µM, KB-V1 MDR tox inconclusive
CC(=O)/C(=C(/O)c1ccccc1)c1nc2ccccc2[nH]1	none
Fc1ccc(NC(=S)NN=Cc2ccccc2Cl)cc1	SW480 rerep inconclusive
CCOC(=O)C1=C(c2ccccc2)NC(=O)NC1c1ccc(O)c(Cl)c1 (stereo not given)	HT1080 IDH1KD tx 13µM, HT1080-NT tox 11.6µM
CC(C)C(=O)Nc1nc2cc3c(cc2s1)OCO3	none
Cc1cn(C)c(CC(=O)N2CCN(c3ccccc3F)CC2)c1C(=O)O	none (no result: MCF10A rereplic, SW480 rerep, HT1080 IDH1KD tx, HT1080-NT tox)
CCCN(C)C[C@@H]1OCc2cnnn2CCCC(=O)N([C@H](C)CO)C[C@H]1C	none (no result: MCF10A rereplic, SW480 rerep)
CCOC(=O)c1c(NC(=O)CSc2ncn[nH]2)sc(C(C)=O)c1C	none
CCOC(=O)C1=C(Nc2ccc(OC)cc2)C(N)=NC1=N	HT1080 IDH1KD tx 5.2µM, KB-3-1 cytotox inconclusive, HT1080-NT tox 2.3µM, KB-V1 MDR tox 1.8µM (no result: MCF10A rereplic, SW480 rerep)
CCOC(=O)C1=C(c2ccccc2)NC(=S)NC1c1ccc(C)c([N+](=O)[O-])c1 (stereo not given)	MCF10A rereplic inconclusive, SW480 rerep inconclusive, KB-V1 MDR tox 2.91µM
CCOC(=O)c1c(NC(=O)COc2ncnc3ccccc23)sc(C(C)=O)c1C	MCF10A rereplic inconclusive
Cc1ccc(C)c(-n2c(-c3ccncc3)n[nH]c2=S)c1	none
N#Cc1ccc(CSc2nnc(-c3ccccc3)n2Cc2ccco2)cc1	MCF10A rereplic inconclusive, HT1080 IDH1KD tx inconclusive, KB-V1 MDR tox 3.7µM
C/C(N)=C(/C#N)C(=O)CSc1nnc(SCc2ccc(Cl)cc2)s1	HT1080 IDH1KD tx 20.6µM, KB-V1 MDR tox inconclusive
